# Measurements from PubChem BioAssay AID1768 (National Center for Advancing Translational Sciences (NCATS), 2009).
# The whole screen tested about 270,000 compounds, of which about 620 (0.23%) were called active. Roughly 12% stayed inconclusive and do not appear here. The call rests on the fitted dose curve; in most records, active means well fitted inhibition curve with a large enough effect in the polarisation, with a control signal flat (not every such curve was filed as active); inconclusive means small, poorly fitted or top-dose-only effect, or effect the other way, or a change in a side signal; inactive means no such curve, though single readings can be large or run the other way; the % refers to the polarisation. This excerpt belongs to a sample that is enriched for actives.
# Target: Menin (Homo sapiens) (UniProt O00255)
# Sequence (O00255 whole entry, looked up): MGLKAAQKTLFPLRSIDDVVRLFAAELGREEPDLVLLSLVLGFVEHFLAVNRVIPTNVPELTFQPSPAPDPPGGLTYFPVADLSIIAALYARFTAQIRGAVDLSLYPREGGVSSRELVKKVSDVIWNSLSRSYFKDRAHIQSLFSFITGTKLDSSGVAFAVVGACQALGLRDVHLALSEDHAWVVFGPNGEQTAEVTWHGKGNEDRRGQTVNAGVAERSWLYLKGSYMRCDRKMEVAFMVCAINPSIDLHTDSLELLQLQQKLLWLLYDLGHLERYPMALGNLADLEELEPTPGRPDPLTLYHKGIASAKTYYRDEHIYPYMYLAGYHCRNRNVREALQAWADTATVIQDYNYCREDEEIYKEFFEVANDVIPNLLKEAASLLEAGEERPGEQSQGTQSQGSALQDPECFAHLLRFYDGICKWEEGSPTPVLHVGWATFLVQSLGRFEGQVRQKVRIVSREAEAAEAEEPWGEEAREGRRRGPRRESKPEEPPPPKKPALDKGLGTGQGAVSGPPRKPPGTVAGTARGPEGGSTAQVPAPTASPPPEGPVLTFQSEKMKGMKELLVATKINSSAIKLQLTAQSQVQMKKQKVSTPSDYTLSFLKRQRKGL
# Test: qHTS Assay for Inhibitors Targeting the Menin-MLL Interaction in MLL Related Leukemias: Competition With Texas Red Labeled MLL-derived Mutant Peptide; on FP activity change, negative = inhibition: % of control where 0% means no effect
# Details: fluorescence polarization; series mostly up to 61.6 µM; FP activity change, negative = inhibition: at the top concentration
# Text: qHTS Assay for Inhibitors Targeting the Menin-MLL Interaction in MLL Related Leukemias NIH Chemical Genomics Center [NCGC] NIH Molecular Libraries Probe Centers Network [MLPCN] MLPCN Grant: MH084875-01A1 Assay Submitter (PI): Jolanta Grembecka, Tomasz Cierpicki, University of Virginia Translocations of the MLL (Mixed Lineage Leukemia) gene are frequently found in human leukemias affecting both children and adults. Fusion of MLL to one of more than 60 genes results in generation of oncogenic proteins upregulating Hox genes, which are vital to blood cell development. Patients harboring fusion of the MLL gene suffer from aggressive leukemias and respond poorly to available therapies. All of the oncogenic fusion proteins have a preserved N-terminal fragment of MLL that has been identified to interact with menin. It has been recently discovered that association with menin is critical to the leukemogenic activity of the MLL fusion oncoproteins. Selective targeting of the menin-MLL interaction could provide an attractive therapeutic approach to develop novel drugs for MLL-related leukemias. Small molecules blocking the menin-MLL interaction should reverse the oncogenic potential of MLL fusion proteins. We have developed and optimized a fluorescence polarization-based assay for the identification of Menin-MLL inhibitors. The assay was run employing two different MLL-derived peptides. The present assay uses a 12 amino acid peptide labeled with fluorescein at its N-terminus. This peptide consists of the menin high affinity binding motif from MLL and is potently bound by menin. Another peptide with a mutated sequence, labeled with Texas Red, was used in parallel as a less stringent screen for inhibitors.
# The Menin protein, the MLL-wild type (w.t.) derived peptide (N-terminal 12 amino acids), the MLL-derived peptide labeled with Texas Red and the MLL-w.t. peptide labeled with Fluorescein were kindly supplied by laboratory of Dr. Jolanta Grembecka, University of Virginia. All protein and peptide solutions were stored in single use aliquots at -80C. The Eu3+ Cyrptate-conjugated mouse monoclonal antibody anti-6 Histidine (Eu3+-AB) and the Streptavidin-XL665 conjugate (XL665) were purchased from Cisbio International (Bedford, MA). All antibody and XL665 conjugate solution stocks were stored in single use aliquots at -20C. The Buffer components for all assays were purchased from Sigma-Aldrich (St. Louis, MO) and Invitrogen (Carlsbad, CA). FP Assay Reagents: 1. FP reaction buffer: 50 mM Tris-HCl pH 7.5, 50 mM NaCl, 1mM DTT. Before use, 0.05% BSA is added. 2. Menin protein, MLL-w.t. labeled with fluorescein, MLL-mutant peptide labeled with texas red. Stored in singe use aliquots at -80C. 3. MLL-w.t. unlabeled peptide as positive control: 10 uM final in FP buffer. FP Assay Procedure: 1. Prepare Menin at 200 nM, MLL-w.t.-fluorescein at 25 nM, and MLL-mutant-texas red at 50 nM mixture in FP buffer. 2. Prepare Menin at 200 nM, MLL-w.t.-fluorescein at 25 nM, MLL-mutant-texas red at 50 nM, and 10 uM MLL-w.t. unlabeled mixture in FP buffer. 3. Prepare MLL-w.t.-fluorescein at 25 nM and MLL-mutant-texas red at 50 nM mixture in FP buffer. 3. Dispense 4 ul per well of reagent in step 1 in columns 2, 4 - 48 in a black 1536 well plate, dispense 4 ul per well of reagents from steps 2 and 3 in columns 1 and 3 respectively. Incubate plate at ambient for 15 minutes. 4. Transfer 23 nl per well of compound to plate and incubate at ambient for 1 hr. 5. Read fluorescence polarization for each label using the PerkinElmer Envision. Envision protocol for fluorescein: FITC FP Dual Enh Mirror, Excitation filter 480, Emission filter (1) P-pol 535, Emission filter (2) S-pol 535 Envision protocol for texas red: FP Dual Enh Mirror, Excitation filter 555, Emission filter (1) P-pol 632, Emission filter (2) S-pol 632
# Potency means the concentration at half of the fitted maximal effect.
Compound,Potency,"FP activity change, negative = inhibition"
CO[C@H]1[C@@H](O)[C@@H](C)O[C@H](O[C@H]2[C@H](Oc3cccc4c(O)c5c(=O)oc6ccc(C)c7c(=O)oc(c34)c5c67)O[C@H](C)[C@H](O)[C@@H]2O)[C@@H]1O,,4.44% (inactive)
CC(=O)[O][Sn]([c]1ccccc1)([c]1ccccc1)[c]1ccccc1,,-8.83% (inactive)
COC([CH2][Hg])CNC(=O)c1ccccc1OCC(=O)O (stereo not given),,-5.59% (inactive)
N#Cc1cc(Br)c(O)c(Br)c1,,1.24% (inactive)
O=C1CCc2cccc3c2N1CC3,,-0.283% (inactive)
CC[C@H]1CN2CCc3cc(OC)c(OC)cc3[C@@H]2C[C@@H]1C[C@H]1NCCc2cc(OC)c(OC)cc21,22.4 µM (active),
CCN(CC)c1nc(C)cc(OP(=S)(OC)OC)n1,,-16.6% (inactive)
C[C@]12O[C@H](C[C@@]1(O)C(=O)O)n1c3ccccc3c3c4c(c5c6ccccc6n2c5c31)CNC4=O,,-12.3% (inactive)
C[C@@H]1C[C@H]2CC[C@H](O2)[C@H](C)C(=O)O[C@@H](C)C[C@@H]2CC[C@@H](O2)[C@@H](C)C(=O)O[C@H](C)C[C@H]2CC[C@H](O2)[C@H](C)C(=O)O[C@@H](C)C[C@@H]2CC[C@@H](O2)[C@@H](C)C(=O)O1,,-23.7% (inactive)
CC[N+](C)(CC)CCC[n+]1c(-c2ccccc2)c2cc(N)ccc2c2ccc(N)cc21,12.6 µM (active),
